Assay [1] is described as follows: growth inhibition of DIPG glioma cells, dose response, cell-based, SU-DIPG-XVII, MIPE5.0, CellTiter-Glo, qHTS (AID 1347060).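 On AC50: cells exposed to compound for 48 hours before viability readout.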 Particulars: SU-DIPG-XVII viability, CellTiter-Glo ATP luminescence.
Assay [2] can be described thus: growth inhibition of DIPG glioma cells, dose response, cell-based, JHH-DIPG-1, MIPE4.0, CellTiter-Glo, qHTS (AID 1347062; cut-off not given, nearly all actives have AC50 up to about 27 µM;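 on AC50: cells exposed to compound for two days before readout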). Particulars: JHH-DIPG-1 viability, CellTiter-Glo ATP luminescence. On the technique in general: Cellular ATP, detected with luciferase, serves as a proxy for viable cell number.
Assay [3] is described as follows: growth inhibition of DIPG glioma cells, dose response, cell-based, SU-DIPG-IV, MIPE4.0, CellTiter-Glo, qHTS (AID 1347063; cut-off not given, nearly all actives have AC50 up to about 30 µM;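 further: compound exposure lasted 48 hours before the viability readout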). Conditions: SU-DIPG-IV viability, CellTiter-Glo ATP luminescence.
Assay [4] in a line: growth inhibition of DIPG glioma cells, dose response, cell-based, SU-DIPG-XIII, MIPE5.0, CellTiter-Glo, qHTS (AID 1347064; cut-off not given, nearly all actives have AC50 up to about 23 µM;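 on AC50: cells exposed to compound for 48 hours before the viability read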). Conditions: SU-DIPG-XIII viability, CellTiter-Glo ATP luminescence.
A short description of assay [5]: viability loss in pontine glioma line – cell-based, SU-DIPG-XXV, MIPE5.0, CellTiter-Glo, qHTS, dose response (AID 1347065).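 Further: cells exposed to compound for 48 hours before ATP readout.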 Particulars: CellTiter-Glo ATP luminescence.
Assay [6] in a line: SU-DIPG-VI glioma cell viability, MIPE4.0 library, CellTiter-Glo luminescence, qHTS (AID 1347066; cut-off not given, nearly all actives have AC50 up to about 30 µM;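 further: cells exposed to compound for 48 hours before readout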). Conditions: CellTiter-Glo ATP luminescence.
Assay [7] in a line: JHH-DIPG-1 glioma cell viability, MIPE5.0 library, CellTiter-Glo luminescence, qHTS (AID 1347067).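 Further: cells exposed to compound for 48 hours before readout.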 Conditions: JHH-DIPG-1 glioma viability, CellTiter-Glo ATP luminescence.
Assay [8] can be described thus: SU-DIPG-XXV glioma cell viability, MIPE5.0 library, qHTS (AID 1347068; cut-off not given, nearly all actives have IC50 up to about 30 µM;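 on IC50: cells exposed to compound for 48 hours before viability readout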).
Assay [9] is described as follows: sensitizers of A549 cells to miR-34 induction, primary screen, imaging, A549 dox-inducible miR-34, nuclei and caspase counts (AID 1347080;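 active means compounds whose cell count with miR-34 switched on is under 0.7 times the count with it off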). Conditions: A549 miR-34 inducible, Hoechst nuclei count, 48 h.
Assay [10] is described as follows: survival rescue of mitochondrial mutant cells in low glucose, primary screen, MELAS cybrids, Rieske KO mouse fibroblasts, CellTiter-Glo (AID 1508586;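 active means mean z-score across replicates of 1.96 or higher in either the MELAS or the Rieske mutant cell line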;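 further: z relative to plate mean and SD of compound and empty wells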).
Assay [11] can be described thus: growth inhibition of DIPG glioma cells, dose response, cell-based, SU-DIPG-XIII, MIPE4.0, CellTiter-Glo, qHTS (AID 1347061; cut-off not given, nearly all actives have AC50 up to about 37 µM;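 further: cells exposed to compound for 48 hours before readout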). Particulars: SU-DIPG-XIII viability, CellTiter-Glo ATP luminescence.
The nature of assay [12]: modifiers of HSF1 nuclear foci, imaging, Selleck Cancer Library (AID 1347162; in the data active means plate-normalised HSF1 focus index below about 0.46). Particulars: human cells, at 10 µM; SSMD: measured here: HSF1 foci SSMD mean; cell count: measured here: cell number; plate-normalised HSF1 focus index: stronger effect = lower value.
Setting [13] is: stronger effect = lower value, cell number ratio, induced over uninduced.
[14] abbreviates: measured here: relative caspase fold change +Dox/-Dox.
Setting [15] is: measured here: total cells with miR-34 induction, stronger effect = lower value.
Where [16] appears, read: measured here: total cells without miR-34 induction.
The mark [17] stands for this setting: MELAS cybrid survival, CellTiter-Glo 48 h, stronger effect = higher value.
Setting [18] is: Rieske KO mouse fibroblast survival, CellTiter-Glo 72 h.

Inconclusive results are not listed. Calls of active or inactive are those of the source. Unless noted, cut-off not given; nearly all actives show AC50 up to about 26 µM. Where a SMILES comes first, the peptide text is derived from it. The star is where a group is joined. Cbz = O=C(OCc1ccccc1)*

In the case of `Cc1cc(CN2CCN(c3c(Br)cnc4nc(-c5ccc(N6CCN(C)CC6)cc5)[nH]c34)CC2)no1`, the AC50 – broadly, the concentration at which the activity in the assay is half-maximal – in assay [1] is 1.66 µM (active); in [2], 7.43 µM (active); in assay [3] it was 5.26 µM (active); in assay [4], 3.32 µM (active); in assay [5], 1.05 µM (active); in assay [6], 14.8 µM (active). Besides, the AC50 in assay [7] was 2.63 µM (active). Besides, the 50% inhibitory concentration (IC50) – broadly, the concentration at which inhibition is half-maximal – in [8] was 8.33 µM (active). The fold change is 1.05 (inactive) in assay [9] (setting [13]) and 0.921 in assay [9] (setting [14]). Besides, the cell count worked out at 3400 in assay [9] (setting [15]) and 3250 in assay [9] (setting [16]). In addition, the results for the z-score in assay [10] (setting [17]) and in [10] (setting [18]) were -0.545 (inactive) and -0.677, respectively.
Regarding `CCc1cnn2c(NCc3ccc[n+]([O-])c3)cc(N3CCCC[C@H]3CCO)nc12`, the AC50 in assay [1] is 0.0372 µM (active); in assay [2], 0.0235 µM (active); in [3], 0.0187 µM (active); in [4], 0.0372 µM (active); in [5] it was 0.0295 µM (active); in assay [7] it was 0.0417 µM (active). For the same compound, the compound was classed as inactive in assay [6].
As for `Cc1ccc(Nc2cc(-c3cccc(N4C(=O)c5ccccc5C4=O)c3)ncn2)cc1NS(C)(=O)=O`, the AC50 in [1] is 20.9 µM (active); in [3] it was 18.7 µM (active). For the same compound, in assay [2], the compound was called inactive.
Turning to `C=CC(=O)Nc1ccc2ncnc(Nc3ccc(OCc4cccc(F)c4)c(Cl)c3)c2c1`, the half-maximal activity concentration (AC50) was 5.25 µM (active) in [1]; 23.5 µM (active) in assay [2]; 1.32 µM (active) in assay [3]; 11.8 µM (active) in [4]; 6.61 µM (active) in [5]; 4.69 µM (active) in assay [6]. In addition, the AC50 in [7] was 8.33 µM (active). The IC50 in [8] is 14.8 µM (active). The fold change in [9] (setting [13]) is 0.764 (inactive); in assay [9] (setting [14]), 2.08. Besides, the cell count was determined as 4290 in assay [9] (setting [15]) and 5610 in assay [9] (setting [16]). Further, the figures for the z-score in [10] (setting [17]) and in assay [10] (setting [18]) were -0.263 (inactive) and 0.764, respectively.
Consider `O=C1CCCC(=O)C1C(=O)c1ccc(C(F)(F)F)cc1[N+](=O)[O-]`, for which the compound was called inactive in assay [1], in [2], in assay [3], in assay [4], in assay [5] and in assay [6]. In addition, the outcome in assay [7] and in assay [8] was inactive.
For `CC1(C)Cc2c(sc(NC(=S)NC(=O)c3ccccc3)c2C(=O)O)CO1`, the outcome in assay [1], in assay [2], in [3], in assay [4], in assay [5] and in assay [6] was inactive. Besides, the call in [7] and in assay [8] was inactive.
`CCn1nnc2c(N3CCOCC3)nc(-c3ccc(NC(=O)Nc4ccc(C(=O)N5CCN(C)CC5)cc4)cc3)nc21`: the AC50 in assay [1] was 0.372 µM (active); in [2] it was 0.469 µM (active); in assay [3], 0.0148 µM (active); in [4], 0.742 µM (active); in [5], 0.372 µM (active); in assay [6] it was 0.166 µM (active). Further, in assay [7], the half-maximal activity concentration (AC50) was 0.934 µM (active). The half-inhibitory concentration (IC50) in [8] was 0.742 µM (active).
Consider `CSc1cccc(Nc2ncc3cc(-c4c(Cl)cccc4Cl)c(=O)n(C)c3n2)c1`, for which the AC50 is 1.48 µM (active) in assay [1], 1.05 µM (active) in assay [5] and 1.18 µM (active) in [7]. In addition, in assay [11], the call was inactive.
As to `CC(C)C[C@@H](C=O)NC(=O)[C@H](CC(C)C)NC(=O)[C@H](CC(C)C)NC(=O)OCc1ccccc1` (Cbz-Leu-Leu-Leu-aldehyde), the concentration at half-maximal activity (AC50) in assay [1] was 0.468 µM (active); in assay [2], 0.166 µM (active); in assay [3], 0.148 µM (active); in [4], 0.059 µM (active); in assay [5], 0.148 µM (active); in assay [6], 0.296 µM (active). Also, in assay [7], the AC50 was 0.468 µM (active). Besides, in [8], the IC50 is 0.263 µM (active). The fold change in assay [9] (setting [13]) is 1.07 (inactive); in assay [9] (setting [14]), 1.23. In addition, the cell count was found to be 638 in assay [9] (setting [15]), 595 in [9] (setting [16]) and 6800 in assay [12]. Also, in assay [12], the SSMD came out at 7.09. Further, in assay [12], the plate-normalised HSF1 focus index is 1.43 (inactive).
In the case of `Clc1ccc(COC(Cn2ccnc2)c2ccc(Cl)cc2Cl)cc1` (stereo not given), the half-maximal activity concentration (AC50) in assay [1] is 18.6 µM (active); in assay [5], 16.6 µM (active); in assay [7], 13.2 µM (active). Moreover, in [11], the compound was called inactive.
Consider `COC(=O)Nc1ccc(-c2nc(N3CCOCC3)c3cnn(C4CCN(Cc5cccnc5)CC4)c3n2)cc1`, for which the AC50 in [1] was 5.25 µM (active); in [2], 6.62 µM (active); in [3] it was 0.235 µM (active); in [4], 6.61 µM (active); in [5], 1.48 µM (active); in assay [6] it was 14.8 µM (active). The concentration at half-maximal activity (AC50) in [7] was 6.61 µM (active). The IC50 in assay [8] is 13.2 µM (active).
For `Cc1cnc(Nc2cccc(CN3CCOCC3)c2)nc1Nc1cccc(S(=O)(=O)NC(C)(C)C)c1`, the concentration at half-maximal activity (AC50) is 0.332 µM (active) in assay [1]; 7.43 µM (active) in assay [2]; 5.26 µM (active) in assay [3]; 2.95 µM (active) in assay [4]; 1.18 µM (active) in assay [5]; 14.8 µM (active) in assay [6]. Moreover, in assay [7], the AC50 is 2.35 µM (active).
With `Cc1cc(SCc2sc(-c3ccc(C(F)(F)F)cc3)nc2C)ccc1OCC(=O)O`, the compound was classed as inactive in [1], in assay [2], in assay [3], in [4], in assay [5] and in assay [6]. Moreover, the compound was called inactive in assay [7] and in assay [8].
`Cc1ccc(NC(=O)C2(c3ccc4c(c3)OC(F)(F)O4)CC2)nc1-c1cccc(C(=O)O)c1`: the compound was called inactive in assay [1], in assay [4], in assay [5], in [7] and in assay [8]. Further, the AC50 was 0.0833 µM (active) in assay [2], 0.118 µM (active) in assay [3] and 1.18 µM (active) in assay [6]. Also, the fold change was 0.92 (inactive) in assay [9] (setting [13]) and 0.757 in assay [9] (setting [14]). Also, the cell count amounted to 8150 in [9] (setting [15]) and 8860 in assay [9] (setting [16]). Further, the z-score in [10] (setting [17]) was -0.25 (inactive); in assay [10] (setting [18]) it was -0.226.
Turning to `O=C(c1ccc(F)cc1)N1CCC[C@H](c2nc(-c3ccc(F)cc3)no2)C1`, the result in assay [1], in [2], in assay [3], in [4], in assay [5] and in assay [6] was inactive. Moreover, the compound was called inactive in assay [7] and in assay [8].
As to `CCN(CC)CCNC(=O)c1ccc2nc(-c3ccccc3)c(-c3ccc(CN4CCC(n5c(=O)[nH]c6ccccc65)CC4)cc3)nc2c1`, the AC50 in assay [1] is 11.8 µM (active); in assay [2], 8.33 µM (active); in assay [3], 4.69 µM (active); in assay [4] it was 14.8 µM (active); in assay [5], 10.5 µM (active); in [6] it was 3.32 µM (active). Also, the concentration at half-maximal activity (AC50) in assay [7] was 10.5 µM (active). In [8], the IC50 is 7.42 µM (active).
Consider `C=C[C@H]1CN2CCC1C[C@@H]2C(O)c1ccnc2ccc(OC)cc12` (stereo not given in full), for which the call in assay [1], in assay [2], in assay [3], in assay [4], in [5] and in assay [6] was inactive. Besides, the compound was classed as inactive in assay [7] and in [8]. The fold change in assay [9] (setting [13]) is 0.966 (inactive); in assay [9] (setting [14]) it was 0.977. The cell count in [9] (setting [15]) was determined as 5680; in [9] (setting [16]), 5880.

The values are drawn from PubChem BioAssay.
